Measured values from the supplement of paper PMC11018630.
Structures can show the parent of a compound that is named as a salt. ± gives the standard deviation of the averaged measurements.

test system: RDEB dermal fibroblasts EB119; experiment: day of extracellular matrix detachment from plate (days); higher = delayed detachment (less fibrotic matrix); conditions: compound concentration: 10 uM

| Structure (SMILES) | day of extracellular matrix detachment from plate |
| --- | --- |
| CNC(=O)[C@H](Cc1ccccc1)NC(=O)[C@H](CC(C)C)[C@H](CSc1cccs1)C(=O)NO [Batimastat (BB-94)] | 18 |
| Cc1cc(/C=C/C#N)cc(C)c1Nc1ccnc(Nc2ccc(C#N)cc2)n1 [Rilpivirine] | 39 |
| CSc1ccc2c(c1)N(CCC1CCCCN1C)c1ccccc1S2 (centres undefined) [Thioridazine HCl] | 39 |
| COCCCOc1ccnc(C[S+]([O-])c2nc3ccccc3[nH]2)c1C (centres undefined) [Rebeprazole sodium] | 25 |
| O=C(O)CCCCCCCC(=O)O [Azelaic acid] | 26.3 ± 1.1 |
| O=C(O[C@H]1CN2CCC1CC2)N1CCc2ccccc2[C@@H]1c1ccccc1 [Solifenacin succinate] | 33.3 ± 1.1 |
| CCCCCCCCc1ccc(CCC(N)(CO)CO)cc1 [Fingolimod (FTY720) HCl] | 26 ± 1.4 |
| CC(C)[C@H]1C(=O)N[C@@H](CCCNC(=N)N)C(=O)NCC(=O)N[C@@H](CC(=O)O)C(=O)N[C@H](Cc2ccccc2)C(=O)N1C [Cilengitide] | 4 |
| CC(C)(CO)[C@@H](O)C(=O)NCCCO [D panthenol] | 26 ± 1.4 |
| CCCN(CCC)C(=O)C1=Cc2ccc(-c3ccc(C(=O)N4CCCC4)cc3)cc2N=C(N)C1 [Motolimod (VTX-2337)] | 26 ± 1.4 |
| Nc1nc(NC2CC2)c2ncn([C@H]3C=C[C@@H](CO)C3)c2n1 [Abacavir sulfate] | 27 |
| C=CC[C@@H]1/C=C(\C)C[C@H](C)C[C@H](OC)[C@H]2O[C@@](O)(C(=O)C(=O)N3CCCC[C@H]3C(=O)O[C@H](/C(C)=C/[C@@H]3CC[C@@H](O)[C@H](OC)C3)[C@H](C)[C@@H](O)CC1=O)[C@H](C)C[C@@H]2OC [Tacrolimus (FK506)] | 20.7 ± 1.1 |
| O=C1C(O)=C([C@H]2CC[C@H](c3ccc(Cl)cc3)CC2)C(=O)c2ccccc21 [Atovaquone] | 26 ± 1.4 |
| CN1CCC(COc2cnc(-c3cccc(Cn4nc(-c5cccc(C#N)c5)ccc4=O)c3)nc2)CC1 | 15.5 ± 3.5 |
| CCOC(=O)[C@H]1O[C@@H]1C(=O)N[C@@H](CC(C)C)C(=O)NCCC(C)C [Aloxistatin] | 25 |
| CCN(CC)CCCC(C)Nc1ccnc2cc(Cl)ccc12 (centres undefined) [Chloroquine Phosphate] | 35.3 ± 1.1 |
| C[N+](C)(CCOc1ccccc1)Cc1ccccc1.O=C([O-])c1cc2ccccc2cc1O [Bephenium Hydroxynaphthoate] | 26 ± 1.4 |
| OC(c1cc(C(F)(F)F)nc2c(C(F)(F)F)cccc12)C1CCCCN1 (centres undefined) [Mefloquine HCl] | 39 |
| CCN(CCO)CCCC(C)Nc1ccnc2cc(Cl)ccc12 (centres undefined) [Hydroxychloroquine Sulfate] | 32 |
